Source: PubChem (National Center for Advancing Translational Sciences (NCATS))
A selection: hits, their analogues and other compounds. The true share with any hit is near 4.1%.
FMDV inh: blocks foot and mouth disease virus. Potency, µM (titrated, usually from 57.9 µM), hits mostly inhibitors. FMDV antiviral cell-based qHTS. AID 1159524. 410,000 tested, 1.2% active; calls by dose curve; tested in HEK293T cells; also: read-out not given here; nearly all actives have a fitted effect of over 45% in size
AmpC inh no detg: inhibitors of E. coli AmpC beta-lactamase without detergent; P00811; AmpC nitrocefin hydrolysis, absorbance 480 nm, 0.0001% Triton; Potency, µM (doses to about 57.1 µM), most hits filed as inhibitors; 330,000 tested, 0.52% active; also: nearly all actives have a fitted effect of over 20% in size
Target sequence (P00811 whole entry, looked up): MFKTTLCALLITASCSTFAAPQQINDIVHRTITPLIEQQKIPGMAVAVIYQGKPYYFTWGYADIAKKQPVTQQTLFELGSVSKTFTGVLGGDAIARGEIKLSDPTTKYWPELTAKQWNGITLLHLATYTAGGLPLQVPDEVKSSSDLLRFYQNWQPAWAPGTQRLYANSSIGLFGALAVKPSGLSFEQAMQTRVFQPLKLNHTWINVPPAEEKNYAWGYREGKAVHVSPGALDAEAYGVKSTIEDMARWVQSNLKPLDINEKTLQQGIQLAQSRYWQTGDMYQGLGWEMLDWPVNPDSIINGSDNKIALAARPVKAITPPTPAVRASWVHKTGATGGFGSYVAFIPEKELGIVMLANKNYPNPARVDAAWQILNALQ
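20 mM phosphate pH 7.0 + 0.01% (detergent screen) or 0.0001% Triton X-100; 5.3 nM AmpC reagent; cpd preinc 15 min RT; nitrocefin (800 uM stock) to start; A480 q20 s × 4 min; Activity was normalised to no-enzyme and no-compound control wells.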
AMA1 RON2 block: inhibitors of Plasmodium falciparum AMA1-RON2 interaction. AlphaScreen AMA1-biotinylated RON2 peptide binding. Potency, µM (series often up to 58.2 µM), actives largely listed as inhibitors. 360,000 tested, 0.2% active. AID 720542; also: nearly all actives have a fitted effect of over 45% in size
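AMA1 (3D7) with his tag at 25 nM final met compounds first, then biotinylated RON2 peptide at 25 nM; detection used donor plus acceptor beads, 10 µg/mL apiece, read by AlphaScreen after 30 min at room temperature.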
AmpC inh detg: inhibitors of E. coli AmpC beta-lactamase with detergent; P00811; AmpC hydrolysis of nitrocefin, absorbance 480 nm, 0.01% Triton; Potency, µM (doses to about 114 µM), usual class: inhibitors; 370,000 tested, 0.041% active; also: nearly all actives have a fitted effect of over 25% in size
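20 mM phosphate pH 7.0 + 0.01% (detergent screen) or 0.0001% Triton X-100; 5.3 nM AmpC reagent; cpd preinc 15 min RT; nitrocefin (800 uM stock) to start; A480 q20 s × 4 min; Activity was normalised to no-enzyme and no-compound control wells.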
Sm TGR inh: S. mansoni TGR enzyme inhibition; Q962Y6; purified TGR, DTNB reduction, TNB absorbance 405 nm; Potency, µM (titrated, usually from 114 µM), most hits filed as inhibitors; 360,000 tested, 3% active; also: nearly all actives have a fitted effect of over 60% in size
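Kinetic colorimetric format: TGR-catalysed, NADPH-driven DTNB reduction monitored via TNB absorbance. Enzyme dispensed at 20 nM; compound exposure 15 min at room temperature before reaction start.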
Hits are given with their value; - = inactive; ? = inconclusive; . = no result shown; [ ] = dose if it differs, or a comment. Unless noted, calls follow the shape of the dose curve; as a rule, active = well fitted curve in the direction sought with a large enough effect; inconclusive = small, poorly fitted or top-dose-only effect, or another doubt; inactive = no such curve, though single readings can be large; an effect the other way counts as inactive or inconclusive.

SMILES	FMDV inh	AmpC inh no detg	AMA1 RON2 block	AmpC inh detg	Sm TGR inh
COc1ccccc1C1CCN(C(=O)c2cnn(-c3ccccc3)c2C)CC1	39.8µM	-	-	-	-
CCc1c(C)nc(SCC(=O)Nc2nc(-c3ccc(OC)cc3)cs2)[nH]c1=O	-	14µM	-	-	.
c1coc(-c2ccc3ncnc(NCc4cccs4)c3c2)c1	.	-	.	-	31.6µM
COc1ccc(/C=C/C(=O)c2cc(Br)ccc2O)cc1OC	-	-	-	-	-
Cc1nnc(N2CCCC(C(=O)NCCc3ccccc3)C2)c2nn(-c3ccccc3)c(C)c12 (centres undefined)	-	.	.	-	-
O=C1CCCN1CCCNC(=S)Nc1ccccc1	-	-	-	-	?
Cc1ccc(CNC(=O)c2c(-c3ccccc3F)noc2C)o1	-	.	.	-	-
O=C1CC(c2ccccc2)CC(=O)C1CS(=O)(=O)c1ccccc1 (centres undefined)	-	-	-	-	0.71µM
O=C(/C=C/c1ccc(Br)cc1)c1ccc(NC2=NCCCS2)cc1	16µM	14µM	-	-	-
Cc1cccnc1NC(=S)NC(=O)/C=C/c1ccco1	-	-	-	-	?
CN(C)c1nc(C=C(C#N)C#N)c(Cl)n1-c1ccc(F)cc1	14µM	-	-	-	1.8µM
Cc1ccc2cc(CN(CCCN3CCOCC3)C(c3nnnn3Cc3ccco3)C(C)C)c(=O)[nH]c2c1C (centres undefined)	-	.	-	.	.
Cc1cccc(C(=O)Nc2ccc(NC(=O)c3ccccc3)cc2)c1	-	-	-	-	-
CCOC(=O)/C=C/C(=O)N1CCc2ccccc21	-	-	-	-	-
CCCCCc1c(-c2cccc(F)c2)ncn1CCc1ccccc1OC	22.4µM	.	-	.	.
C=C(C)C(=O)Nc1cccc(C2=NOC3(C2)C[C@@H](C(N)=O)N(C(=O)/C=C/C=C/C)C3)c1 (some centres undefined)	-	-	-	-	8.91µM
Cc1ccc(NC(=S)Nc2nc(CC(=O)Nc3ccccc3)cs2)cc1	-	14.1µM	-	-	-
Cc1nc2sccn2c1CN1CCC2(CC1)CC2C(=O)Nc1ccc2c(c1)OCO2 (centres undefined)	-	.	.	.	.
Cc1cc(=O)n(Cc2cccc(Cl)c2)c2c1c(C)nn2-c1ccccc1	-	.	.	-	-
O=C(Nc1nc(-c2cc3ccccc3o2)cs1)c1ccc(S(=O)(=O)N2CCCC2)cc1	?	18µM	-	-	-
CCc1nc2ccc(C(=O)NC3CCN(Cc4ccccc4)CC3)cn2c1N(CC)Cc1cccc(Br)c1	-	.	-	.	.
COc1ccccc1-c1cc2nc(-c3ccccc3)cc(N3CCN(C(=O)c4ccoc4)CC3)n2n1	7.9µM	.	-	.	.
COc1ccc(C)cc1NC(=O)C(Sc1nnc(Nc2ccccc2F)s1)c1ccccc1 (centres undefined)	-	3.55µM	-	-	-
CC(=O)Nc1ccc(Sc2ccc([N+](=O)[O-])o2)cc1	35µM	.	-	.	.
CCN(CC)S(=O)(=O)c1cccc(NC(=O)c2ccc(Br)cc2)c1	25µM	-[11.4 µM]	-	-	-
SMILES	FMDV inh	AmpC inh no detg	AMA1 RON2 block	AmpC inh detg	Sm TGR inh
COc1cc(/C=N/NC(=O)c2ccc(N)cc2)ccc1OC(=O)c1cccc(C)c1	-	-	-	-	-
Cc1ccc(C)c(-n2c(CCC(=O)O)ccc2-c2ccc(Cl)cc2)c1	-	.	.	-	?
Cc1occc1C(=O)NCCCCc1ccccc1	-	-	-	-	20µM
O=C(NCc1ccccc1Cl)c1ccc2c(c1)NC(=O)C(CS(=O)(=O)Cc1ccc(Cl)cc1)N2 (centres undefined)	-	.	.	-	-
CCOC(=O)Cc1nn(Cc2nc(-c3ccc(C#N)cc3)cs2)c(=O)c2ccccc12	17.8µM	-	-	-	-
C/C=C\C=C\C(=O)Nc1cccc(C2=NOC3(C2)C[C@@H](C(N)=O)N(C(=O)C(c2ccccc2)c2ccccc2)C3)c1 (some centres undefined)	-	-	-	-	1.78µM
N#C/C(=C/c1ccc(F)cc1)S(=O)(=O)c1ccccc1	-	-	-	-	-
CN(C)c1ccc(N2C(=O)CC(Sc3ccccc3C(=O)O)C2=O)cc1 (centres undefined)	-	-	-	?	28.2µM
COc1cccc(CNc2cc(C)ccn2)c1O	-	-	-	-	22µM
Cn1c(N)c(C(=O)CCl)c(=O)n(C)c1=O	?	-	-	-	25µM
Cc1c(C#N)c(NC(=O)CCl)n(Cc2cccs2)c1C	20µM	-	-	-	4µM
O=C1NC(=S)NC(=O)C1=Cc1ccc(OCc2ccccc2)cc1	-	.	-	.	.
Cc1ccc(NC(=O)Nc2nnc(SCC(=O)N3CCC(C)CC3)s2)cc1	-	.	.	-	-
COc1ccc(C2Nc3cccc4cccc(c34)N2)cc1Br	-	-	-	-	25µM
CCN(CC)S(=O)(=O)c1cccc(C(=O)Nc2ccc(C#N)cc2)c1	25µM	-	-	?	-
O=C(NCCc1ccccn1)c1cccc(S(=O)(=O)N2CCc3ccccc32)c1	-	-	-	-	40µM
CCCN1C(=O)/C(=C/c2ccc3c(c2)OCO3)NC1=S	-	-	-	?	-
COC(=O)[C@@H]1CCCN1Cc1ccc2c(c1)CN(Cc1coc3ccccc3c1=O)CCO2	-	.	.	.	.
COc1ccc2c(c1)c1c(c(=O)n(-c3ccc(C)cc3)c(=O)n1CC(=O)NCc1ccc(C)cc1)n2C	-	.	.	-	-
c1ccc2sc(N3CCN(Cc4nnnn4CC4CCCO4)CC3)nc2c1 (centres undefined)	?	-	-	-	-
CN1CCN(c2ccc(-c3ccc4ccccc4n3)cc2)CC1	1.78µM	-[2.29 µM]	-	-	-
Cn1c2cc([N+](=O)[O-])sc2c2cnn(Cc3ccccc3F)c(=O)c21	.	-	.	-	-
Cc1cccc(Nc2nc(N)nc(CCl)n2)c1	-	-	-	-	14.1µM
COc1ccc(/C=C2\N=C(C)OC2=O)cc1OC	-	-	-	35.5µM	15.8µM
O=C(O)CCc1ccc(-c2ccc(Br)cc2)n1-c1cccc(O)c1	-	-	-	-	31.6µM
SMILES	FMDV inh	AmpC inh no detg	AMA1 RON2 block	AmpC inh detg	Sm TGR inh
Cc1ccc(NC(=O)CN(C)C(=O)c2cc(-c3ccco3)nc3ccccc23)cc1	-	-	-	-	6.31µM
CCCCCCN(C(=O)CCl)c1ccccc1	20µM	-	-	-	2.5µM
O=C(Nc1cc(-c2nc3ccccc3o2)ccc1Cl)c1cccc2c(Cl)cccc12	-	.	.	-	-
COc1ccccc1C(C[N+](=O)[O-])c1c(N)n(C)c(=O)n(C)c1=O (centres undefined)	31.6µM	-	-	-	-
CCOc1ccc(N2C(=O)CC(NCCc3ccc(S(N)(=O)=O)cc3)C2=O)cc1 (centres undefined)	-	-	-	-	-
Clc1ccc(OCc2nnc(SCCN3CCCCC3)n2Cc2ccco2)cc1	-	-	-	?	25.1µM
